Laboratory results as given in PubChem BioAssay (NCI).
About 83,000 compounds went through this panel and 20% of them were active in at least one assay; those are over-represented in the sample as a whole.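 Percent growth is the endpoint: 0 to 100 indicates growth inhibition (40 means 60% inhibition), 0 means no net growth, and negative values indicate cell death.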 Active and inactive are the calls of the source. The calls were made as follows: active = growth percent below 10; inactive = the rest.

Test system: NCI-H322M lung
Assay: NCI-60 one-dose screen, 48 h (100 = growth as untreated, 0 = no growth, -100 = all killed)
Settings: 10 µM unless noted

Compound	growth
CCOC(=O)C1=C(COCCN)NC(C)=C(C(=O)OC)C1c1ccccc1Cl (stereo unspecified)	80.3% (inactive)
Cc1cc2c(C#N)n3c(c2cc1C)C(=O)C(c1ccccc1)Oc1ccccc1-3 (stereo unspecified)	81.8% (inactive)
CN(C)c1nc(N)nc(Cn2c(-c3nonc3N)nc3ccccc32)n1	103% (inactive)
COC(=O)[C@]1(C(C)C)N[C@H](c2cn(-c3ccccc3)nc2-c2ccccc2)[C@@H]2C(=O)N(c3ccc(Cl)cc3)C(=O)[C@@H]21	99.1% (inactive)
CCOC(=O)/C(=C/c1ccccc1)C(=O)c1ccccc1	84.2% (inactive)
Cn1cnc([N+](=O)[O-])c1S(=O)(=O)Oc1ccc(Cl)cc1	104% (inactive)
O=C(/C=C/c1ccccc1Cl)c1ccc(O)cc1	89.5% (inactive)
O=C(Cc1ccccn1)C(F)(F)C(F)(F)C(F)(F)F	116% (inactive)
Cn1c(=O)c2nc(SCc3ccccc3)n(C)c2n(C)c1=O	109% (inactive)
COc1ccc2c(c1)nc(N)c1c3ccccc3cn21	88.1% (inactive)
O=C(/C(=C/c1cccc([N+](=O)[O-])c1)c1ccccc1)c1ccccc1	80.6% (inactive)
CCCCCCCC/C=C\CCCCCCCCOc1ccccc1CC(=O)NCC[N+]1(C)CCCC1	103% (inactive)
O=C(C(=O)N1CCCCC1)c1ccc(OC2OC(CO)C(O)C(O)C2O)cc1 (stereo unspecified)	116% (inactive)
O=NC1CC=CCC1c1ccccc1 (stereo unspecified)	118% (inactive)
CCC(C)(C)C(=O)O[C@H]1C[C@@H](C)C=C2C=C[C@H](C)[C@H](CC[C@@H]3C[C@@H](O)CC(=O)O3)[C@H]21	51% (inactive)
COc1ccc2[nH]cc(/C=C3/C(=O)Nc4ccc(F)cc43)c2c1	94% (inactive)
C[C@]12CC[C@@H]3c4ccc(O)cc4CC[C@H]3[C@@H]1CC[C@@H]2NS(=O)(=O)c1cccc(Br)c1	70.6% (inactive)
NC(=O)NN=C(C1CC1)C1CC1	110% (inactive)
CN(C)c1ccc(/C=C\c2ccnc3ccccc23)cc1	90.6% (inactive)

Test system: HOP-62 NSCLC
Assay: as above
Settings: 10 µM unless noted

Compound	growth
CC(=O)O[C@H]1C(=O)[C@@]2(C)C([C@H](OC(=O)c3ccccc3)[C@]3(O)C[C@H](OC(=O)[C@H](O)[C@@H](NC(=O)c4ccccc4)c4ccccc4)C(C)=C1C3(C)C)[C@]1(OC(C)=O)CO[C@@H]1C[C@@H]2O (stereo partly specified)	24.6% (inactive)
CCCCCCCC/C=C/CCCCCCCC1=NC(C)(C)CN1CC(C)O (stereo unspecified)	36.5% (inactive)
COc1cc(C2NC(c3ccc(Cl)cc3)C(C)C(=NC(=O)c3cnccn3)C2C)cc(OC)c1OC (stereo unspecified)	117% (inactive)
C[C@@H]1CC[C@H]2[C@@H](C)C(O)O[C@@H]3O[C@]4(C)CC[C@@H]1[C@]32OO4 (stereo partly specified)	59.4% (inactive)
C/C(=C\CCc1ccsc1)CC/C=C(\C)CCCN1CCN(CCO)CC1	69.1% (inactive)
CN1COc2ccc3ccccc3c2C1	80.1% (inactive)
COc1ccc(-c2cnnn2-c2cc(OC)c3c(c2)OCO3)cc1	30.2% (inactive)
Nc1c2ccccc2nc2ccccc12 (tested in a mixture with another compound)	25.8% (inactive)
CCOC(=O)C1=C(C)N2C(=NC3=C(CCC/C3=C\c3ccc(Cl)cc3)C2c2ccc(Cl)cc2)S1 (stereo unspecified)	88.2% (inactive)
C=C(C)[C@H]1CC/C(C)=C/CC[C@]2(C)O[C@H]2CC/C(C=O)=C\C1O (stereo partly specified)	105% (inactive)
CCN(CC)CCCCNc1c2ccccc2[n+](C)c2c1[nH]c1ccccc12	-3.3% (active)
Cn1cc(-c2csc(-c3c[nH]c4ncccc34)n2)c2cc(F)cnc21	79.5% (inactive)
Nc1ccccc1-c1ccc([N+](=O)[O-])cc1	53.1% (inactive)
Cc1ccc(NC(=O)Nc2ccc(-c3cccnc3)cc2N2CCC(CO)CC2)cc1	24.9% (inactive)
NNC(=O)C1CC2c3ccccc3C1c1ccccc12 (stereo unspecified)	112% (inactive)
O=C(OC[C@H]1O[C@H](OC(=O)c2cc(O)c(O)c(OC(=O)c3cc(O)c(O)c(O)c3)c2)[C@H](OC(=O)c2cc(O)c(O)c(OC(=O)c3cc(O)c(O)c(O)c3)c2)[C@@H](OC(=O)c2cc(O)c(O)c(OC(=O)c3cc(O)c(O)c(O)c3)c2)[C@@H]1OC(=O)c1cc(O)c(O)c(OC(=O)c2cc(O)c(O)c(O)c2)c1)c1cc(O)c(O)c(OC(=O)c2cc(O)c(O)c(O)c2)c1	46.2% (inactive)
NS(=O)(=O)c1ccc(NC2=C(Cl)C(=O)c3ccccc3C2=O)cc1	102% (inactive)
CCOC(=O)C1=C(COCCN)NC(C)=C(C(=O)OC)C1c1ccccc1Cl (stereo unspecified)	89.7% (inactive)
Cc1cc2c(C#N)n3c(c2cc1C)C(=O)C(c1ccccc1)Oc1ccccc1-3 (stereo unspecified)	35.7% (inactive)

Compound	growth
CN(C)c1nc(N)nc(Cn2c(-c3nonc3N)nc3ccccc32)n1	81% (inactive)
COC(=O)[C@]1(C(C)C)N[C@H](c2cn(-c3ccccc3)nc2-c2ccccc2)[C@@H]2C(=O)N(c3ccc(Cl)cc3)C(=O)[C@@H]21	95.7% (inactive)
CCOC(=O)/C(=C/c1ccccc1)C(=O)c1ccccc1	74.9% (inactive)
Cn1cnc([N+](=O)[O-])c1S(=O)(=O)Oc1ccc(Cl)cc1	92.3% (inactive)
O=C(/C=C/c1ccccc1Cl)c1ccc(O)cc1	117% (inactive)
O=C(Cc1ccccn1)C(F)(F)C(F)(F)C(F)(F)F	97.5% (inactive)
Cn1c(=O)c2nc(SCc3ccccc3)n(C)c2n(C)c1=O	107% (inactive)
COc1ccc2c(c1)nc(N)c1c3ccccc3cn21	85.6% (inactive)
O=C(/C(=C/c1cccc([N+](=O)[O-])c1)c1ccccc1)c1ccccc1	91.2% (inactive)
CCCCCCCC/C=C\CCCCCCCCOc1ccccc1CC(=O)NCC[N+]1(C)CCCC1	80.6% (inactive)
O=C(C(=O)N1CCCCC1)c1ccc(OC2OC(CO)C(O)C(O)C2O)cc1 (stereo unspecified)	104% (inactive)
O=NC1CC=CCC1c1ccccc1 (stereo unspecified)	98.7% (inactive)
CCC(C)(C)C(=O)O[C@H]1C[C@@H](C)C=C2C=C[C@H](C)[C@H](CC[C@@H]3C[C@@H](O)CC(=O)O3)[C@H]21	80.7% (inactive)
COc1ccc2[nH]cc(/C=C3/C(=O)Nc4ccc(F)cc43)c2c1	105% (inactive)
C[C@]12CC[C@@H]3c4ccc(O)cc4CC[C@H]3[C@@H]1CC[C@@H]2NS(=O)(=O)c1cccc(Br)c1	-16.6% (active)
NC(=O)NN=C(C1CC1)C1CC1	104% (inactive)
CCC1=C(c2ccc(OC)cc2)C(C)(C)Oc2c1ccc(O)c2CN1CCCC1	18.7% (inactive)
CN(C)c1ccc(/C=C\c2ccnc3ccccc23)cc1	82% (inactive)
